The supplement of paper PMC12645437, “Orthogonal IMiD-Degron Pairs Induce Selective Protein Degradation in Cells” (ACS Chemical Biology, 2025)
The full ranking holds about 8,300 sequences; the median of “log2 fold change of degron read counts, EGFP-low vs EGFP+ sorted cells (limma voom), compound-induced degradation” is about -1.1, and the highest 2% start at about 3.2. What follows is part of a selection rich in the highest values, with near analogues and random picks from the rest.

T1: CRBN, Q96SW2
T1 chain: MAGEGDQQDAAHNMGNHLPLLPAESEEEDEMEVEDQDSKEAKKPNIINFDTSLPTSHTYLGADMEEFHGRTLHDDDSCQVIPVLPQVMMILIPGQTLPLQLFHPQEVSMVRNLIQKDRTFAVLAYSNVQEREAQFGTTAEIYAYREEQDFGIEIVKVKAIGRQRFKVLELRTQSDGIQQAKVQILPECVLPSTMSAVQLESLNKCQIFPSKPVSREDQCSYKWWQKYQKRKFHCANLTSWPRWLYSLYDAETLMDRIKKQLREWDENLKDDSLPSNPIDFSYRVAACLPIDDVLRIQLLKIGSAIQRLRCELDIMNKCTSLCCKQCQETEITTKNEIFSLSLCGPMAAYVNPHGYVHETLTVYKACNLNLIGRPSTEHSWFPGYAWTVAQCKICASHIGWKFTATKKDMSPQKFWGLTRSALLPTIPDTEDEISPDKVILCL


Biological target: T1, CRBN, Q96SW2
Experiment: log2 fold change of degron read counts, EGFP-low vs EGFP+ sorted cells (limma voom), compound-induced degradation; higher = more compound-induced degradation of the degron-EGFP fusion; degrons are variants of IKZF1/3 zinc finger 2; compound dose not given here
Details: Jurkat, 18 h
[1] = compound: compound 19 (5-tert-butyl-thalidomide)
[2] = compound: compound 22 (5-morpholino-thalidomide)
[3] = compound: compound 33 (diphenyl IMiD analogue)
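Also: pooled lentiviral library of zinc finger degron-EGFP fusions in mCherry-positive Jurkat cells, FACS-sorted after compound exposure, with degron abundance counted by next-generation sequencing.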

Sequence	log2 fold change of degron read counts [1]	log2 fold change of degron read counts [2]	log2 fold change of degron read counts [3]	log2 fold change of degron read counts (compound: thalidomide)
FWCNQCGRCFTQKGNLLRHIKL [46F_47W_49N_50Q_52G_53R_54C_55F_67L_, Q9UKT9]	-1.48	-2.02	-1.83	-1.5
LGCEICGFICTQKGNLLRHIKL [46L_47G_49E_50I_52G_53F_54I_55C_67L_, Q9UKT9]	0.761	-0.0429	-0.436	-0.337
FICEICGARFTQKGNLLRHIKL [46F_47I_49E_50I_52G_53A_54R_55F_67L_, Q9UKT9]	0.817	2.66	1.57	3.04
FHCEICGARFTQKGNLLRHIKL [46F_47H_49E_50I_52G_53A_54R_55F_67L_, Q9UKT9]	2.72	2.42	0.44	0.706
FDCEICGARFTQKGNLLRHIKL [46F_47D_49E_50I_52G_53A_54R_55F_67L_, Q9UKT9]	3.3	1.74	0.651	2.27
FACEICGARFTQKGNLLRHIKL [46F_47A_49E_50I_52G_53A_54R_55F_67L_, Q9UKT9]	3.84	2.89	-0.685	1.16
FQCEICGARFTQKGNLLRHIKL [46F_47Q_49E_50I_52G_53A_54R_55F_67L_, Q9UKT9]	0.106	2.1	1.34	3.7
FVCEICGARFTQKGNLLRHIKL [46F_47V_49E_50I_52G_53A_54R_55F_67L_, Q9UKT9]	1.67	2.43	1.02	3.07
FYCEICGARFTQKGNLLRHIKL [46F_47Y_49E_50I_52G_53A_54R_55F_67L_, Q9UKT9]	3.7	3.37	2.11	1.8
FQCEICGAWFTQKGNLLRHIKL [46F_47Q_49E_50I_52G_53A_54W_55F_67L_, Q9UKT9]	-1.84	-0.947	0.615	2.26
FRCEICGARFTQKGNLLRHIKL [46F_47R_49E_50I_52G_53A_54R_55F_67L_, Q9UKT9]	-0.586	-0.873	-0.311	0.853
FMCEICGARFTQKGNLLRHIKL [46F_47M_49E_50I_52G_53A_54R_55F_67L_, Q9UKT9]	-0.0205	-0.359	1.34	1.5
FLCEICGARFTQKGNLLRHIKL [46F_47L_49E_50I_52G_53A_54R_55F_67L_, Q9UKT9]	0.574	-1.16	-0.0449	2.33
FGCSVCGHIFTQKGNLLRHIKL [46F_47G_49S_50V_52G_53H_54I_55F_67L_, Q9UKT9]	-1.23	-2.7	-2.06	-1.9
LHCPICGFDCTQKGNLLRHIKL [46L_47H_49P_50I_52G_53F_54D_55C_67L_, Q9UKT9]	-1.62	-1.37	0.393	-0.313
FICNQCGREFTQKGNLLRHIKL [46F_47I_49N_50Q_52G_53R_54E_55F_67L_, Q9UKT9]	-2.93	-3.08	-3.08	-3.43

Sequence	log2 fold change of degron read counts [1]	log2 fold change of degron read counts [2]	log2 fold change of degron read counts [3]	log2 fold change of degron read counts (compound: thalidomide)
FQCEQCGACFTQKGNLLRHIKL [46F_47Q_49E_50Q_52G_53A_54C_55F_67L_, Q9UKT9]	-1.81	0.107	0.542	3.02
FCCPICGANFTQKGNLLRHIKL [46F_47C_49P_50I_52G_53A_54N_55F_67L_, Q9UKT9]	2.07	2.16	2.33	2.22
FMCEICGRGFTQKGNLLRHIKL [46F_47M_49E_50I_52G_53R_54G_55F_67L_, Q9UKT9]	-1.28	-1.8	-0.771	-1.76
LMCPICGFRCTQKGNLLRHIKL [46L_47M_49P_50I_52G_53F_54R_55C_67L_, Q9UKT9]	0.588	1.13	2.13	2
LLCPICGFRCTQKGNLLRHIKL [46L_47L_49P_50I_52G_53F_54R_55C_67L_, Q9UKT9]	0.662	-0.346	0.856	2.44
LTCPICGFRCTQKGNLLRHIKL [46L_47T_49P_50I_52G_53F_54R_55C_67L_, Q9UKT9]	1.45	2.61	1.91	2.92
LECPICGFRCTQKGNLLRHIKL [46L_47E_49P_50I_52G_53F_54R_55C_67L_, Q9UKT9]	1.29	0.491	2.73	3.62
LQCPICGFRCTQKGNLLRHIKL [46L_47Q_49P_50I_52G_53F_54R_55C_67L_, Q9UKT9]	0.322	1.54	0.782	3.35
LRCPICGFRCTQKGNLLRHIKL [46L_47R_49P_50I_52G_53F_54R_55C_67L_, Q9UKT9]	-0.000253	-0.254	0.655	1.06
LTCPICGFICTQKGNLLRHIKL [46L_47T_49P_50I_52G_53F_54I_55C_67L_, Q9UKT9]	-0.0311	0.718	1.67	1.78
LYCPICGFRCTQKGNLLRHIKL [46L_47Y_49P_50I_52G_53F_54R_55C_67L_, Q9UKT9]	3.08	3.4	1.5	1.15
LQCPICGFICTQKGNLLRHIKL [46L_47Q_49P_50I_52G_53F_54I_55C_67L_, Q9UKT9]	-0.0184	2.22	2.06	3.45
LVCPICGFRCTQKGNLLRHIKL [46L_47V_49P_50I_52G_53F_54R_55C_67L_, Q9UKT9]	1.86	3.01	1.42	3.2
LDCPICGFRCTQKGNLLRHIKL [46L_47D_49P_50I_52G_53F_54R_55C_67L_, Q9UKT9]	2	0.931	1.11	2.55
LSCPICGFICTQKGNLLRHIKL [46L_47S_49P_50I_52G_53F_54I_55C_67L_, Q9UKT9]	1.06	1.05	1.47	0.848
